These results are taken from PubChem BioAssay AID652061 (Broad Institute, 2013).

The experiment in a line: start codon recognition fidelity modulators – S. cerevisiae, UUG firefly luciferase, cherry-pick, set 2, dose response (AID 652061).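 Also: 0% = median DMSO signal and 100% = twice the DMSO signal.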 The note with it: max activity: measured here: max activity, test 2, at 38 µM, test 2, stronger effect = higher value unless noted.

The other results are listed elsewhere or left out. Active and inactive are the calls of the source.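 The calls were made as follows: active = signal increase whose fitted curve reaches an absolute level of 40 at a concentration under 10 µM; inactive = activity opposite to the expected increase, or the rest.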

Turning to `Cc1c(Nc2cc(N3CCCC(C)C3)c3nonc3c2[N+](=O)[O-])c(=O)n(-c2ccccc2)n1C` (stereo not drawn), the max activity was determined as 9.02% and the compound was called inactive. Consider `CC1CCCN(S(=O)(=O)c2ccc(N(C(=O)c3cnccn3)C(C(=O)NC3CCCCC3)c3cccs3)cc2)C1` (stereo not drawn), for which the max activity was -8.84% [measured here: max activity, test 2, at 0.05 µM, test 2, stronger effect = higher value] and the outcome was inactive. `O=C(N[C@H]1CC[C@@H](CCNS(=O)(=O)Cc2ccccc2)O[C@H]1CO)c1ccccc1F`: the max activity is 8.33% [at 0.035 µM, test 1, stronger effect = higher value] (inactive). On to `CC(=O)N1CC(=O)N(CC(=O)Nc2ccc(Br)cc2)C1=S`, for which the max activity was 9.59% [measured here: max activity, test 2, at 1.35 µM, test 2, stronger effect = higher value] and the compound was classed as inactive. For `O=C(COc1ccc(Cl)cc1)NCc1nnc(SCC(=O)NCC2CCCO2)o1` (stereo not drawn), the max activity was -8.21% [measured here: max activity, test 2, at 0.15 µM, test 2, stronger effect = higher value] and the call was inactive.

`C[C@@H]1CN([C@@H](C)CO)C(=O)c2cc(Br)cnc2O[C@@H]1CN(C)C(=O)C1CCCCC1`: the max activity is -6.87% [at 0.9 µM, test 1, stronger effect = higher value] (inactive).

As to `CC1CCC(NC(=O)C2c3ccccc3C(=O)N2Cc2ccc3c(c2)OCO3)CC1` (stereo not drawn), the max activity was -4.01% and the call was inactive. Take `O=C1N=C(N2CCc3ccccc3C2)S/C1=C\c1ccc(O)cc1`: the max activity is 7.99% [measured here: max activity, test 2, at 12 µM, test 2, stronger effect = higher value] and the result was inactive. With `CC(C)C#Cc1ccc2c(c1)O[C@@H](CN(C)C(=O)CN(C)C)[C@@H](C)CN([C@H](C)CO)S2(=O)=O`, the max activity was -9.02% [at 0.3 µM, test 1, stronger effect = higher value] (inactive). Still for that read-out and setting: the result for `C[C@@H]1CN([C@@H](C)CO)S(=O)(=O)c2ccc(C#Cc3ccc(F)cc3)cc2O[C@H]1CN(C)C(=O)NC1CCCC1` reads 10% [at 2.85 µM, test 1, stronger effect = higher value] (inactive). In the case of `COc1ccc(CCN2C(=O)[C@@]3(Cc4ccccc42)c2ccccc2C(=O)N(Cc2ccccc2C(F)(F)F)[C@H]3c2ccc(CO)cc2)cc1`, the max activity is 5.62% [at 26 µM, test 1, stronger effect = higher value] (inactive). With `CN1CCN(C(=O)/C(=C\c2cccs2)NC(=O)c2cccs2)CC1`, the max activity came out at 13.1% and the call was inactive. On to `c1ccc(-n2cccc2)c(N2CCCCC2)c1`, for which the max activity was 8.5% [measured here: max activity, test 2, at 0.05 µM, test 2, stronger effect = higher value] and the call was inactive. Take `O=C(C1CCC1)N1C[C@H]2[C@@H](c3ccccc31)[C@@H](CO)N2C(=O)c1ccccc1F`: the max activity is 6.68% [at 0.035 µM, test 1, stronger effect = higher value] (inactive). Still for that read-out and setting: the result for `COc1ccc(NC(=O)N(C)C[C@H]2OCCCC[C@@H](C)Oc3ccc(NC(=O)NC4CCCCC4)cc3C(=O)N([C@@H](C)CO)C[C@H]2C)cc1` reads 8.38% [at 26 µM, test 1, stronger effect = higher value] (inactive).
